Experimental data reported in PubChem BioAssay (NCI).
Compounds without any hit were thinned out: in the full panel of roughly 83,000, 20% have a hit.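 Testing used 96-well plates and a 48-hour single-concentration exposure. Example: -40 means 40% of the starting cells died.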 A number with no mark means an inactive call. The source made the active and inactive calls. Rule for the calls: active = growth percent below 10; inactive = the rest.

test system: MOLT-4 leukemia; assay: NCI-60 one-dose screen, 48 h (100 = growth as untreated, 0 = no growth, -100 = all killed); conditions: 10 µM unless noted

Question: Which growth does the source give for O=C(Nc1ccc(CN2CCOCC2)c(C(F)(F)F)c1)c1nc2ccc3[nH]ncc3c2c2c1CCCC2 here?
Answer: The growth was 76.3%.

Question: With CC(C)[C@H]1CCC2=C3CC[C@]45OC(=O)[C@@]6(CCC(C)(C)C[C@H]64)CC[C@@]5(C)[C@]3(C)CC[C@@]21C as the compound, how does the growth read?
Answer: The growth was 26.5% [100 µM].

Question: With Cc1ccc2c(c1)/C(=N\N=C/c1cn(C(C)C)c3ccccc13)C(=O)N2 as the compound, how does the growth read?
Answer: Its growth is -10% (active).

Question: For COc1ccc(C(=O)c2nccc3cc(OC)c(OC)cc23)cc1OC, which growth is on record?
Answer: The growth was 103%.

Question: With Nc1cc(C(=O)O)[nH]c(=S)n1 as the compound, how does the growth read?
Answer: The growth was 101%.

Question: For CC1(C)CC[C@]2(C(=O)O)CC[C@]3(C)C(=CC[C@@H]4[C@@]5(C)C/C(=C/c6cccnc6)[C@H](O)C(C)(C)[C@@H]5CC[C@]43C)[C@@H]2C1, which growth is on record?
Answer: Its growth is 4.37% [100 µM] (active).

Question: For ClC1=C(Cl)C(Cl)=C(Cl)C1=Cc1ccccc1, which growth is on record?
Answer: Its growth is 2.93% (active).

Question: CCCCC(CCCCCC(CCCC)C1NC(C)Cc2cc(OC)c(OC)cc21)C1NC(C)Cc2cc(OC)c(OC)cc21 (configuration not stated) was tested. Which growth did it give?
Answer: Its growth is -63% (active).

Question: With COc1ccccc1S(=O)Nc1ccccc1 (configuration not stated) as the compound, how does the growth read?
Answer: Its growth is 103%.

Question: Which growth does the source give for Cc1cnc(N)nc1OCC(C)(C)CNC(=O)c1cccc(-c2ccc(S(=O)(=O)Nc3ccc4c(c3)N(C(=O)C3CC3)CCC4)cc2)c1 here?
Answer: The growth was 29.1%.

Question: Which growth does the source give for C=C(C)[C@@H]1CC[C@]2(COC(=O)c3ccccc3C(=O)O)CC[C@]3(C)[C@H](CC[C@@H]4[C@@]5(C)CC[C@H](OC(=O)c6ccccc6C(=O)O)C(C)(C)[C@@H]5CC[C@]43C)[C@@H]12 here?
Answer: Its growth is 39.9% [100 µM].

Question: Cc1cc(N2CCCCCC2)nc(N2CCN(CC(=O)Nc3ccc4c(ccn4Cc4ccccc4)c3)CC2)n1 was tested. Which growth did it give?
Answer: Its growth is 41.1%.

Question: How did the growth turn out when CC1(C)C(=O)/C(=C\c2cccnc2)C[C@]2(C)[C@H]3CC[C@@H]4[C@H]5[C@H](C(=O)/C=C/c6cccnc6)CC[C@]5(C(=O)O)CC[C@@]4(C)[C@]3(C)CC[C@@H]12 was run?
Answer: The growth was 4.49% [100 µM] (active).

Question: How did the growth turn out when CCN(CC)CCSC(=O)C(O)(c1ccccc1)C1CCCC1 (configuration not stated) was run?
Answer: Its growth is 91.3%.

Question: Which growth does the source give for O=C(NNc1ccc(-c2ccccc2)nn1)c1ccccc1 here?
Answer: Its growth is 90.3%.

Question: How did the growth turn out when Cc1cc2c(C(C)C)c(O)c(O)c(C=NCc3ccoc3)c2c(O)c1-c1c(C)cc2c(C(C)C)c(O)c(O)c(C=NCc3ccco3)c2c1O was run?
Answer: Its growth is 14.5%.

Question: How did the growth turn out when c1ccc(-c2nnc(-c3c[nH]c4ncccc34)s2)cc1 was run?
Answer: Its growth is 83.4%.

Question: How did the growth turn out when Cc1ccc(-c2cc(-c3ccc(C)cc3)nc(NCCNc3ccnc4cc(Cl)ccc34)n2)cc1 was run?
Answer: Its growth is -29.6% (active).

Question: With Cn1cc(-c2noc(C(=O)c3cn(C)c4ncccc34)n2)c2ccccc21 as the compound, how does the growth read?
Answer: The growth was 95.6%.

Question: Cc1cc(NN=C(c2ccc(O)cc2)c2ccc(O)cc2)c([N+](=O)[O-])cc1[N+](=O)[O-] was tested. Which growth did it give?
Answer: The growth was 108%.

Question: For O=C(C[n+]1ccn(CC(OCc2ccc(Cl)cc2Cl)c2ccc(Cl)cc2Cl)c1)c1ccc(F)cc1 (configuration not stated), which growth is on record?
Answer: The growth was -19.9% (active).

Question: With COc1cc(-c2nc(SCCC(C)C)nc(Nc3ccc(S(N)(=O)=O)cc3)c2C#N)cc(OC)c1OC as the compound, how does the growth read?
Answer: Its growth is 1.98% (active).

Question: Which growth does the source give for CC(C)=CCC[C@](C)(O)[C@H]1CC[C@]2(C)[C@@H]1CC[C@@H]1[C@@]3(C)CC[C@H](OC(=O)CCC(=O)O)C(C)(C)[C@@H]3CC[C@]12C here?
Answer: The growth was 5.86% [100 µM] (active).

Question: C=C(C)[C@@H]1CC[C@]2(C)[C@H](CC[C@@H]3[C@@H]([C@@](C)(O)CCC=C(C)C)CC[C@]32C)[C@@]1(C)CCC(=O)O was tested. Which growth did it give?
Answer: Its growth is -0.176% [100 µM] (active).

Question: Which growth does the source give for O=C(CCN1CCCCC1)c1ccc2ccccc2c1 here?
Answer: The growth was 108%.

Question: For O=C(N/N=C/c1c(Cl)cccc1Cl)c1cccc(Nc2ccnc(C(F)(F)F)c2)c1, which growth is on record?
Answer: Its growth is 88.1%.

Question: With CCc1ccc(C2=C/C(=C/c3ccccc3)C(=O)N2CCc2ccc(S(N)(=O)=O)cc2)cc1 as the compound, how does the growth read?
Answer: Its growth is 97%.

Question: For COc1cc2c(cc1OCCCCCOc1ccc(-n3c(C)nc4ccccc4c3=O)cc1)N=C[C@@H]1CCCN1C2=O, which growth is on record?
Answer: Its growth is -31.2% (active).

Question: Which growth does the source give for CCN(CCO)CCC(=O)c1ccc([N+](=O)[O-])cc1 here?
Answer: Its growth is 114%.

Question: With COc1c(B(O)O)cccc1-c1nc2ccc3[nH]ncc3c2c2c1CCC2 as the compound, how does the growth read?
Answer: Its growth is 61.6%.

Question: Which growth does the source give for Cc1ccc(-c2cc(O)c(-c3ccc(C)cc3C)cc2O)c(C)c1 here?
Answer: The growth was 31.7%.

Question: How did the growth turn out when C=C(C)[C@@H]1CC[C@]2(c3ncc(C)o3)CC[C@]3(C)[C@H](CC[C@@H]4[C@@](C)(CCC#N)[C@H](C(=C)C)CC[C@]43C)[C@@H]12 was run?
Answer: Its growth is -35.4% [100 µM] (active).
